We go through 17 molecules from PubChem BioAssay.

Assay [1] can be described thus: stimulators of insulin release from INS-1E, primary screen, cell-based, 5 mM glucose, NPC library (AID 1117329). The following applies: rat INS-1E insulin secretion, at 10 µM, active compounds read high.
Assay [2] is described as follows: growth inhibition of GSK3B-pretreated HCT116 cells – cell-based, CellTiter-Glo, 0.2 to 20 µM (AID 1117336;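 active means compounds lowering colon cancer cell viability after pretreatment blocking the GSK3B kinase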). The settings on record: HCT116 viability after GSK3B inhibitor, at 20 µM, active compounds read high. On the technique in general: In ATP-based viability assays light output follows the ATP content of the culture.
A short description of assay [3]: inhibition of endothelial tube formation, primary screen, imaging, VEGF stimulated, CD31 staining, tube area, NPC library (AID 1117340;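 active means compound that reduces growth-factor-driven endothelial tube area in a mixed cell culture, no cutoff stated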). The following applies: VEGF-stimulated ADSC/ECFC co-culture, at 10 µM, active compounds read high.
A short description of assay [4]: GLP1 release stimulators, primary, NCI-H716, NPC library (AID 1117341;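 active means compound raises GLP1 secretion from the human gut endocrine cells, with no numeric limit stated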). The following applies: NCI-H716 cells, at 10 µM, active compounds read high.
A short description of assay [5]: HCT116 colon cancer cell growth inhibition, primary screen, CellTiter-Glo luminescence, NPC library (AID 1117342;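 active means compounds that lower survival of HCT116 colon cancer cells in the luminescence readout, no numeric limit stated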). The following applies: at 20 µM (top of the series).
The nature of assay [6]: reduced SW480 viability measured with CellTiter-Glo, NPC library, primary (AID 1117343;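 active means compounds that lower viability of the colon cancer cells in the luminescence readout, with no numeric limit stated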). The following applies: CellTiter-Glo luminescence; at 20 µM (top of the series).
The nature of assay [7]: NPC library primary testing for decreased DLD-1 cell viability via CellTiter-Glo (AID 1117346;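 active means compounds that lower survival of DLD-1 colon cancer cells in the luminescence readout, no cutoff given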). The settings on record: DLD-1 viability, CellTiter-Glo luminescence; at 20 µM (top of the series).
The target of assay [8] is 6-phosphogluconate dehydrogenase, decarboxylating (Homo sapiens) (UniProt P52209). The assay can be described thus: inhibition of human phosphogluconate dehydrogenase – biochemical, recombinant enzyme, NADPH absorbance, primary screen (AID 1159550;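 active means at least 20% inhibition of 6-phosphogluconate dehydrogenase activity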). The following applies: recombinant 6PGD, NADPH absorbance 341 nm; at 10 µM; active compounds read high.

A number with no mark means an inactive call. Calls of active or inactive are those of the source.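 How the source made its calls, unless noted: active means compound raises insulin release from rat beta cells at 5 mM glucose, no numeric limit stated; inactive means the rest.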

Chain of 6-phosphogluconate dehydrogenase, decarboxylating (Homo sapiens) (P52209 whole entry, looked up): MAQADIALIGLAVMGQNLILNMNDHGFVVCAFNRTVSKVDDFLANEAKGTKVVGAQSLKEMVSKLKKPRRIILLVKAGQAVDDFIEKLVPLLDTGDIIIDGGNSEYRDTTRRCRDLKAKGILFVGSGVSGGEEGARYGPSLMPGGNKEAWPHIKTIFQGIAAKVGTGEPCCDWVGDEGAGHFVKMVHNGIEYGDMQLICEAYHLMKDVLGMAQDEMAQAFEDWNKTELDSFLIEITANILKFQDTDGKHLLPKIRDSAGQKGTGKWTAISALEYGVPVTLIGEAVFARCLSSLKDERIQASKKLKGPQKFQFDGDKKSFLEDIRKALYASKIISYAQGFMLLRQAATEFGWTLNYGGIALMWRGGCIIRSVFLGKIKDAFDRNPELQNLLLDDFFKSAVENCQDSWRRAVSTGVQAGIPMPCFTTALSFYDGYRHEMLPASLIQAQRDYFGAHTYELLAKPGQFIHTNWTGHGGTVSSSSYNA

Broadly, the inhibition is the change of the read-out against control, counted positive when it falls. Turning to `CCCOc1ccc2nc(NC(=O)OC)[nH]c2c1`, the insulin secretion stimulation in assay [1] is 1.2%. Also, the viability decrease in assay [2] is 27%. Further, the tube area decrease in assay [3] was 107% (active). In addition, the GLP1 secretion stimulation in assay [4] was -1.2%. Besides, the inhibition of viability in assay [5] is 57.5% (active). For the same molecule, the viability decrease (inhibition) in assay [6] is 14.3%; in assay [7] it was 38.1%. In addition, the inhibition in assay [8] was 2.75%.
For `CC(=O)Nc1ccc(OCC(O)CNC(C)C)cc1` (stereo unspecified), the insulin secretion stimulation in assay [1] is 5.6%. Besides, the viability decrease in assay [2] is 4.2%. Further, the tube area decrease in assay [3] is -0.3%. Further, the GLP1 secretion stimulation in assay [4] is -1.9%. Moreover, in assay [5], the inhibition of viability is 11.1%. Besides, the viability decrease (inhibition) in assay [6] is 26.9%; in assay [7], 42%. Further, the inhibition in assay [8] is 2.72%.
For the molecule `C[N+]12CCC(CC1)C(OC(=O)C(O)(c1ccccc1)c1ccccc1)C2` (stereo unspecified), in assay [1], the insulin secretion stimulation is -0.3%. Besides, in assay [2], the viability decrease is -30.2%. In assay [3], the tube area decrease was 0.5%. The GLP1 secretion stimulation in assay [4] was -3.1%. For the same molecule, the inhibition of viability in assay [5] was 10.6%. Also, the viability decrease (inhibition) is 22.9% in assay [6] and -13.7% in assay [7]. Also, the inhibition in assay [8] is 11.7%.
On to `CC(C)COCC(CN(Cc1ccccc1)c1ccccc1)N1CCCC1` (stereo unspecified), for which the insulin secretion stimulation in assay [1] is 4.8%. Besides, the viability decrease in assay [2] is 98% (active). Also, the tube area decrease in assay [3] was 32.8%. Moreover, in assay [4], the GLP1 secretion stimulation was 4.3%. Also, the inhibition of viability in assay [5] is 105% (active). The viability decrease (inhibition) in assay [6] was 117% (active); in assay [7], 97% (active). Moreover, the inhibition in assay [8] was 1.94%.
Regarding `Nc1ccc(S(=O)(=O)Nc2cnc3ccccc3n2)cc1`, in assay [1], the insulin secretion stimulation is 1.2%. Further, the viability decrease in assay [2] is 21%. Moreover, the tube area decrease in assay [3] was -18.5%. Further, the GLP1 secretion stimulation in assay [4] is 4.1%. For the same molecule, the inhibition of viability in assay [5] was 0.93%. Also, the viability decrease (inhibition) is -1% in assay [6] and -9.7% in assay [7]. In addition, the inhibition in assay [8] was 10.4%.
As to `Cn1c([N+](=O)[O-])cnc1COC(N)=O`, the insulin secretion stimulation in assay [1] is -4.5%. Also, the viability decrease in assay [2] was -8.4%. In assay [3], the tube area decrease was 6.2%. The GLP1 secretion stimulation in assay [4] is 0.7%. Also, the inhibition of viability in assay [5] is -2.4%. For the same molecule, the viability decrease (inhibition) in assay [6] was -4.9%; in assay [7], -13.8%. In assay [8], the inhibition is -20.2%.
In the case of `NC(=O)c1ccccc1O`, the insulin secretion stimulation in assay [1] is -0.8%. In addition, in assay [2], the viability decrease was 5.6%. Moreover, the tube area decrease in assay [3] is -13.1%. For the same molecule, in assay [4], the GLP1 secretion stimulation is 0.3%. Moreover, the inhibition of viability in assay [5] was 10.6%. The viability decrease (inhibition) in assay [6] is 27.7%; in assay [7], 0.25%. Moreover, in assay [8], the inhibition is -8.81%.
Turning to `COc1ccc(C2C(=O)c3ccccc3C2=O)cc1`, in assay [1], the insulin secretion stimulation was 0.7%. In addition, the viability decrease in assay [2] was 48.4%. In assay [3], the tube area decrease was -33.4%. Further, the GLP1 secretion stimulation in assay [4] was -6%. The inhibition of viability in assay [5] was 35.2%. For the same molecule, the viability decrease (inhibition) in assay [6] is 22.1%; in assay [7], 11%. Besides, the inhibition in assay [8] is -16%.
Take `CC(=O)OC/C=C(C)/C=C/C=C(C)/C=C/C1=C(C)CCCC1(C)C`: in assay [1], the insulin secretion stimulation is 3%. Besides, the viability decrease in assay [2] is -11.9%. Moreover, the tube area decrease in assay [3] is 0.2%. Besides, in assay [4], the GLP1 secretion stimulation is 5.9%. Further, the inhibition of viability in assay [5] was 2.7%. Further, the viability decrease (inhibition) was -5.5% in assay [6] and -3.2% in assay [7]. The inhibition in assay [8] is -10.8%.
As to `O=C(O)[C@@H](O)[C@H](O)[C@H](O)[C@@H](O)C(=O)O`, the insulin secretion stimulation in assay [1] was 3.6%. Moreover, in assay [2], the viability decrease is -8.4%. Besides, the tube area decrease in assay [3] is 23.5%. Further, the GLP1 secretion stimulation in assay [4] is -1.9%. Further, the inhibition of viability in assay [5] is 1.7%. Further, the viability decrease (inhibition) was 57.2% (active) in assay [6] and -6.1% in assay [7]. The inhibition in assay [8] was 3.91%.
Take `Nc1cc(-c2ccncc2)c[nH]c1=O`: the insulin secretion stimulation in assay [1] is 0.4%. The viability decrease in assay [2] is -33.1%. Also, in assay [3], the tube area decrease was -25.6%. Moreover, in assay [4], the GLP1 secretion stimulation is 0%. The inhibition of viability in assay [5] was -3.67%. In addition, the viability decrease (inhibition) in assay [6] is 15%; in assay [7], -7.5%. The inhibition in assay [8] was -7.06%.
Take `CN(Cc1cc(Br)cc(Br)c1N)C1CCCCC1`: the insulin secretion stimulation in assay [1] is 6.9%. In assay [2], the viability decrease was 87.5% (active). Further, the tube area decrease in assay [3] was 7.5%. In addition, in assay [4], the GLP1 secretion stimulation was -1.6%. The inhibition of viability in assay [5] was 80.7% (active). Besides, the viability decrease (inhibition) in assay [6] is 125% (active); in assay [7], 97.2% (active). In addition, in assay [8], the inhibition was 16%.
In the case of `CC1(C)S[C@@H]2[C@H](NC(=O)C(C(=O)O)c3ccccc3)C(=O)N2[C@H]1C(=O)O` (stereo partly specified), in assay [1], the insulin secretion stimulation is -0.6%. For the same molecule, the viability decrease in assay [2] is -17.4%. Also, the tube area decrease in assay [3] is -10.8%. In addition, the GLP1 secretion stimulation in assay [4] was -0.3%. Also, the inhibition of viability in assay [5] is -4.4%. In addition, the viability decrease (inhibition) in assay [6] is -13%; in assay [7], -17.8%. Also, in assay [8], the inhibition is -9.55%.
Take `Cc1cc(-c2ccccc2)nnc1NCCN1CCOCC1`: the insulin secretion stimulation in assay [1] was -1.9%. For the same molecule, the viability decrease in assay [2] was -42.6%. For the same molecule, the tube area decrease in assay [3] was 6.8%. Besides, the GLP1 secretion stimulation in assay [4] was 0.4%. The inhibition of viability in assay [5] was 6.4%. Also, the viability decrease (inhibition) in assay [6] is 12.4%; in assay [7], -6.5%. In addition, in assay [8], the inhibition is 3.56%.
`CCCOc1ccccc1-c1nc2n[nH]nc2c(=O)[nH]1`: in assay [1], the insulin secretion stimulation was -0.8%. Also, the viability decrease in assay [2] was -203%. Further, the tube area decrease in assay [3] was -11.3%. For the same molecule, the GLP1 secretion stimulation in assay [4] was 1.4%. Also, the inhibition of viability in assay [5] was 17.5%. Further, the viability decrease (inhibition) in assay [6] was 9.4%; in assay [7] it was 1%. Also, the inhibition in assay [8] was -4.08%.
Take `C[C@]12CC[C@@H]3c4ccc(O)cc4CC[C@H]3[C@@H]1C[C@@H](O)[C@@H]2O`: in assay [1], the insulin secretion stimulation was 2%. Further, the viability decrease in assay [2] was 11.1%. The tube area decrease in assay [3] is -3.9%. Also, the GLP1 secretion stimulation in assay [4] is 12.5%. In assay [5], the inhibition of viability was 4.67%. Also, the viability decrease (inhibition) in assay [6] is 25.1%; in assay [7] it was -13.7%. For the same molecule, the inhibition in assay [8] was -14.5%.
Turning to `CN1Cc2c(N)cccc2C(c2ccccc2)C1` (stereo unspecified), the insulin secretion stimulation in assay [1] was 6.6%. In assay [2], the viability decrease was -9.2%. Also, in assay [3], the tube area decrease is 3.2%. Moreover, the GLP1 secretion stimulation in assay [4] is 0.3%. The inhibition of viability in assay [5] was 10%. The viability decrease (inhibition) in assay [6] was 25.6%; in assay [7], 4.2%. For the same molecule, the inhibition in assay [8] was 5.71%.
